{"source": "PubChem BioAssay (Tox21)", "note": "Inconclusive results are not listed. Unmarked numbers belong to inactive results. Calls follow the shape of the dose curve; as a rule, active = well fitted activation curve with a large enough effect in the repeat runs; inconclusive = weak or mixed curves; inactive = flat fitted curve, though single readings scatter. % is scaled to controls: 0 for no effect and ±100 for the full control effect.", "data": [{"assay": "A CellTox Green Cytotoxicity Assay to monitor cytotoxicity in HepG2 cells - 24 hour (AID 1224878); also: nearly all actives have a fitted effect of over 45% in size", "settings": "CellTox Green fluorescence; series mostly up to 76.8 µM; cytotoxicity: at the top concentration", "text": "National Center for Advancing Translational Sciences [NCATS]\nNIH Chemical Genomics Center [NCGC]\nU.S. Environmental Protection Agency [EPA]\nNational Institutes of Environmental Health Sciences [NIEHS]\nNational Toxicology Program [NTP]\nCell-based models are critical for drug discovery. Determining the natural cytotoxic effects resulting from test compounds is an essential research activity. A CellTox Green Cytotoxicity Assay to monitor cytotoxicity in real time of continues cell culture during 40 hours of the compound treatment was used to screen Tox21 10K library compounds in HepG2 cells. CellTox Green Cytotoxicity Assay is a nonlytic, homogeneous, biofluorescent method to measure cytotoxicity in cell culture after experimental manipulation. The assay system uses a proprietary asymmetric cyanine dye that is excluded from viable cells but preferentially stains the dead cell's DNA. […] Viable cells produce no appreciable increases in fluorescence. Therefore, the fluorescence signal produced by the binding interaction with dead cell DNA is proportional to cytotoxicity.\nThe mixture of HepG2 cell suspension and reagents were dispensed at 600cells/6 ul/well in 1536-well tissue culture treated black solid bottom plates using a Multidrop dispenser. After the assay plates were incubated at a 37 C/5% CO2 incubator for 5 hours, 23 nL of compounds dissolved in DMSO, positive and negative controls was transferred to the assay plate by a pintool work station. The plates were incubated at 37 C for 40 hours. The fluorescence intensity were measured at 0h, 8h, 16h, 24h, 32h and 40h time points using ViewLux plate reader during compound treatment.", "values": [{"smiles": "OCCC(F)(F)C(F)(F)C(F)(F)C(F)(F)C(F)(F)C(F)(F)F", "cytotoxicity": "-9.02%"}, {"smiles": "C=CCN(CC=C)CC=C", "cytotoxicity": "-12.1%"}, {"smiles": "C=C(C)C(=O)OCCCC", "cytotoxicity": "20%"}, {"smiles": "N#CC1(N)CCCCC1", "cytotoxicity": "1.34%"}, {"smiles": "CC(C)c1cc(C(C)C)cc(C(C)C)c1", "cytotoxicity": "-14.3%"}, {"smiles": "COC(=O)c1ccc(C(=O)O)cc1", "cytotoxicity": "-15.3%"}, {"smiles": "CCCCCCC(=O)c1ccccc1", "cytotoxicity": "0.826%"}, {"smiles": "C[Si](C)(C)O[Si](O)(O)O", "cytotoxicity": "-1.08%"}, {"smiles": "N=C(N)N1CCc2ccccc2C1", "cytotoxicity": "-11.7% [at 6.97 µM]"}, {"smiles": "CCCc1ncc(C(=O)O)s1", "cytotoxicity": "4.29% [at 35.3 µM]"}, {"smiles": "COC(=O)/C=C(\\C)CCC=C(C)C", "cytotoxicity": "-10.8%"}, {"smiles": "CC(=O)SC[C@@H](C)C(=O)N1CCC[C@H]1C(=O)N[C@@H](Cc1ccccc1)C(=O)O", "cytotoxicity": "-8.01% [at 35.3 µM]"}, {"smiles": "CCCC(=O)OC", "cytotoxicity": "-5.73%"}, {"smiles": "C[n+]1ccccc1/C=N/O", "cytotoxicity": "2.7% [at 35.3 µM]"}, {"smiles": "CC(CN1CC(=O)NC(=O)C1)N1CC(=O)NC(=O)C1", "note": "(stereo not given)", "cytotoxicity": "14.3%"}, {"smiles": "C=CCN1CCc2nc(N)sc2CC1", "cytotoxicity": "-0.274% [at 35.3 µM]"}, {"smiles": "O=C1Nc2ccccc2C1=O", "cytotoxicity": "-8.39%"}, {"smiles": "CCC(=O)OCCOc1ccccc1", "cytotoxicity": "-2.48%"}, {"smiles": "CCN(CC)CC(=O)Oc1ccc(NC(C)=O)cc1", "cytotoxicity": "-8.89% [at 35.3 µM]"}, {"smiles": "Cc1ccc(S(=O)(=O)NC(=O)NN2CC3CCCC3C2)cc1", "note": "(stereo not given)", "cytotoxicity": "-0.0925% [at 35.3 µM]"}, {"smiles": "C[C@H]1COc2c(C3(N)CC3)c(F)cc3c(=O)c(C(=O)O)cn1c23", "cytotoxicity": "-6.06% [at 35.3 µM]"}, {"smiles": "Nc1ccc(C(=O)NCC(=O)O)cc1", "cytotoxicity": "-11% [at 35.3 µM]"}, {"smiles": "CC(C)(C)C(=O)CCc1ccc(Cl)cc1", "cytotoxicity": "8.78%"}, {"smiles": "CC(C)(C)OC(=O)c1ccccc1C(=O)O", "cytotoxicity": "12.3%"}, {"smiles": "CN1C(CCl)Nc2cc(Cl)c(S(N)(=O)=O)cc2S1(=O)=O", "note": "(stereo not given)", "cytotoxicity": "-2.21% [at 35.3 µM]"}, {"smiles": "Cc1cc(C)c(C)c(C)c1", "cytotoxicity": "-5.08%"}, {"smiles": "Cc1ccc(O)c([N+](=O)[O-])c1", "cytotoxicity": "-0.714%"}, {"smiles": "CCOCCOCCOC(C)=O", "cytotoxicity": "2.19%"}, {"smiles": "CC(CC(=O)Cl)CC(C)(C)C", "note": "(stereo not given)", "cytotoxicity": "2.71%"}, {"smiles": "C[C@@H]1CCC[C@H](C)N1CCCC(O)(c1ccccc1)c1ccccn1", "note": "(stereo not given in full)", "cytotoxicity": "-7.3% [at 35.3 µM]"}, {"smiles": "CNCCc1ccccn1", "cytotoxicity": "-17.4% [at 35.3 µM]"}, {"smiles": "C[C@@H](CN1CC(=O)NC(=O)C1)N1CC(=O)NC(=O)C1", "cytotoxicity": "4.79% [at 35.3 µM]"}, {"smiles": "O=C(O)/C=C(\\CC(=O)O)C(=O)O", "cytotoxicity": "-3.55% [at 35.3 µM]"}, {"smiles": "N=C(N)N", "cytotoxicity": "9.17% [at 35.3 µM]"}, {"smiles": "CN1CCN(C(=O)C2CCCCC2)CC1", "cytotoxicity": "-35.6% [at 35.3 µM]"}, {"smiles": "CC/C=C/CCCCCCCCCCOC(C)=O", "cytotoxicity": "-21.7%"}, {"smiles": "O=C(O)Cc1c(Cl)ccc(Cl)c1Cl", "cytotoxicity": "1.93%"}, {"smiles": "Nc1nc(Cl)cc(Cl)n1", "cytotoxicity": "6.34%"}, {"smiles": "C/C(=N\\O)c1ccc(OCC(=O)N2CCCCC2)cc1", "cytotoxicity": "0.547% [at 35.3 µM]"}, {"smiles": "O=c1[nH]c(=O)c2cn[nH]c2[nH]1", "cytotoxicity": "-1.02%"}]}]}
